# From PubChem BioAssay AID1508607 (The Scripps Research Institute Molecular Screening Center, 2020)
# Screen size: about 2,300 compounds; about 20 (0.9%) were called active. This excerpt belongs to a sample that is enriched for actives. A number with no mark means an inactive call.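 The calls were made as follows: active = mean percent activation across replicates above the counterscreen hit cutoff of 9.17%; inactive = the rest.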
# Biological target: Glucose-dependent insulinotropic receptor (Homo sapiens) (UniProt Q8TDV5)
# Sequence (Q8TDV5 whole entry, looked up): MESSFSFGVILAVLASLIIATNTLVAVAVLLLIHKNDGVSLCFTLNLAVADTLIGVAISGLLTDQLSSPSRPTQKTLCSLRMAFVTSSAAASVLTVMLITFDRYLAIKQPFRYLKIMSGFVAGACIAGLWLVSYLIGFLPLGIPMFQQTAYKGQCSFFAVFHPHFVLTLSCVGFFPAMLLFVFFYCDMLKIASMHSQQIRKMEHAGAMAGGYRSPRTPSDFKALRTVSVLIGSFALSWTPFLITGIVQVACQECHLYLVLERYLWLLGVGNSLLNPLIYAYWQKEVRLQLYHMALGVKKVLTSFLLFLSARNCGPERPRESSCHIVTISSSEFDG
# Assay: GPR119 activators in beta-arrestin cells, confirmation, counter-screen for GPR151 activator project, cell-based, PathHunter beta-arrestin, luminescence, set 2 (AID 1508607);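 also: 0% = median of sample wells and 100% = wells given EA reagent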
# Details: 90 min, at 11.2 µM, hits give high values
row,Compound,activation
1,CCOC(=O)C1CCCN(c2c(Nc3cccc(C)c3)c(=O)c2=O)C1 (stereo unspecified),-2.19%
2,O=C(CSc1ccc2nnc(-c3ccncc3)n2n1)Nc1ccc(C(F)(F)F)cc1,-0.42%
3,CCc1c(C)sc(NC(NC(=O)C(C)C)(C(F)(F)F)C(F)(F)F)c1C#N,-0.12%
4,O=C(O)c1cc([N+](=O)[O-])c(C(=O)O)cc1Oc1ccc(Cl)cc1,3.33%
5,COC(=O)C1=C(N)n2c(s/c(=C\c3ccc(Cl)cc3)c2=O)=C(C(=O)OC)C1c1ccc(Cl)cc1 (stereo unspecified),-5.44%
6,CCOC(=O)CCCN(Cc1ccc(F)cc1)S(=O)(=O)c1ccc(F)c(C)c1,0.45%
7,Cn1c(SCc2ccc(F)cc2)nc2ccc(C(=O)N3CCC(C(N)=O)CC3)cc21,0.07%
8,COC(=O)CN1C(=O)S/C(=C/c2ccco2)C1=O,3.06%
9,COc1ccc(O)c(C2=Nc3ccccc3N=C(c3ccc([N+](=O)[O-])cc3)C2)c1,-1.11%
10,CC(=O)c1c(C)oc2c1c1c(c3ccccc32)OCN(C2CCCC2)C1,2.76%
11,C/C(=N/NC(=O)CNC(=O)c1ccccc1F)c1cccc([N+](=O)[O-])c1,-2.45%
12,CCC(C)NC(=O)c1cc(=O)[nH]c2ccc(Br)cc12 (stereo unspecified),47.8% (active)
13,CCN(CC)c1ccc2cc(-c3nnc(NCc4ccc(F)cc4)s3)c(=O)oc2c1,0.77%
14,C=CCOC(=O)c1[nH]c2c(c1C)C(=O)C(C(=O)OC)C(C)C2 (stereo unspecified),2.72%
15,C=CCNC(=O)c1cccc(NS(=O)(=O)c2ccc(Cl)cc2)c1,4.37%
16,CCN(CC)c1cc(C)c2ccccc2n1,1.75%
17,CC(C)(C)NC(=S)Nc1cccc(F)c1,6.02%
18,CN1CCN(c2cc(-c3cn[nH]c3)ccc2NC(=O)Cc2cccc(Cl)c2)CC1,11.6% (active)
19,Cc1[nH]c2ccc(OCc3ccccc3)cc2c1CCNC(=O)COc1ccc(F)cc1F,-2.17%
20,CC(C)c1ccc(N=c2c([N+](=O)[O-])nn(-c3ccccc3)n2O)cc1,5.25%
21,O=C(O)c1c(CNC2CCCc3ccccc32)c2ccccc2n1Cc1ccccc1 (stereo unspecified),-2.12%
22,COc1ccc(-n2ncc3c(Nc4cccc(F)c4)ncnc32)cc1,2.73%
23,COc1ccc(CCNc2cc(C)nc(Nc3ccc(-n4ccnc4)cc3)n2)cc1,6.54%

row,Compound,activation
1,O=C(CNc1ccccc1)N/N=C/c1cccc(Oc2ccccc2)c1,-3.18%
2,CCOC(=O)N1CCN(C(=O)c2ccc3c(c2)NC(=O)C(CSCc2cc(C)ccc2C)N3)CC1 (stereo unspecified),2.54%
3,CC(C)c1ccc(Cn2ccc3c4c(N)nc(NC5CC5)nc4ccc32)cc1,51.2% (active)
4,CSC1=NCCN1C(=O)COc1ccc2ccccc2c1,-1.84%
5,COc1ccc(N2CCN(c3ncnc4sc(C(=O)N5CCC(C(N)=O)(N6CCCCC6)CC5)c(C)c34)CC2)cc1,0.57%
6,CC(C)c1ccccc1OCC(=O)Nc1ccccc1Cl,-0.8%
7,CC(=O)N1CCC(N(C(=S)Nc2cccc(Cl)c2C)C(C)C)CC1,-0.07%
8,Cc1cccc2c(N3CCCC3)nc(CNS(=O)(=O)c3ccc4c(c3)OCCO4)nc12,-0.61%
9,CCn1c(=O)c2cc(C(=O)Nc3ccsc3C(=O)OC)sc2c2ccccc21,-1.75%
10,O=C(NCCO)C(=O)Nc1cccc(Cl)c1Cl,1.5%
11,COc1ccc(Br)cc1CNC(=O)Cc1c(C(=O)O)[nH]c2ccccc12,4.16%
12,CCn1cnc2sc(C(=O)Nc3ccc(Cl)c(Cl)c3)c(C)c2c1=O,0.88%
13,Nc1ccc(C(=O)NCC2COc3ccccc3O2)cc1[N+](=O)[O-] (stereo unspecified),6.14%
14,CCC(C)OC(=O)C1=C(C)NC(=O)NC1c1cc(Br)ccc1OC (stereo unspecified),1.91%
15,COc1ccc(-n2ncc3c(Nc4ccc(C(C)C)cc4)ncnc32)cc1,9.19% (active)
16,CCc1ccc(C2CC(c3ccccc3)Nc3nc(N)nn32)cc1 (stereo unspecified),3.26%
17,O=C1[C@H]2[C@H]3[C@H](O)[C@H](O)C/C(=N\OCc4ccccc4)[C@H]3CC[C@H]2C(=O)N1C1CCCCC1,-1.69%
18,Cc1ccn2c(-c3csc(Nc4ccccc4)n3)c(C)nc2c1,-1.87%
19,CCn1c(SC(C)C(=O)OC)nc2c(c1=O)SC(C)C2 (stereo unspecified),-0.05%
20,COc1cc2[nH]c(=O)n(CCC(=O)N3CCC(N4CCCCC4)CC3)c(=O)c2cc1OC,-2.11%
21,Cc1ccc(-n2nc3c(c2NC(=O)C2(c4ccc(Cl)cc4)CCCC2)CSC3)cc1,3.08%
22,COC(=O)c1ccccc1NC(=O)c1cc2ccccc2oc1=O,2.29%
23,CCOc1ccccc1NC(=S)N(CCOC)C(C)c1ccccn1 (stereo unspecified),-1.68%
